Assay results reported in the supplement of paper PMC10933113.
Structures can show the parent of a compound that is named as a salt. ± gives the uncertainty stated by the source.

Test system: THP-1
Experiment: CD54 surface expression induction over DMSO control (% over DMSO); higher = stronger dendritic cell activation
Conditions: exposure time: 24 h
Procedure: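 hCLAT-like CD54 and CD86 surface expression on THP1 cells after 24 h exposure at a single concentration (highest non-cytotoxic concentration, or 100-200 µM if not cytotoxic). Flow cytometry (iQue) was run on 5,000 live cells.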

SMILES | CD54 surface expression induction
COP(=S)(OC)Oc1ccc(SC)c(C)c1 [Fenthion] (100 µM) | -7.55 ± 5.7
O=C(CCl)CCl [1,3-Dichloropropanone] (200 µM) | -1.2 ± 0.3
ClC1=C(Cl)C2(Cl)C3C(Cl)C(Cl)CC3C1(Cl)C2(Cl)Cl (stereo not given) [Chlordane] (200 µM) | 27.9 ± 0.29
CC(C)(C)C(=O)CCl [1-Chloro-3,3-dimethyl-butan-2-one] (200 µM) | -19.8 ± 13
O=C1C(Cl)=C(Cl)C(=O)C(Cl)=C1Cl [Chloranil] (100 µM) | 17.4 ± 13
S=C=NCc1ccccc1 (10 µM) | 10.5 ± 7.8
CCC(C)(c1ccc(O)cc1)c1ccc(O)cc1 [Bisphenol B] (200 µM) | 3.9 ± 0.67
[CH3][Hg][Cl] [Methyl mercuric (II) chloride] (10 µM) | 36.6 ± 5.5
c1ccc2sc(SNC3CCCCC3)nc2c1 [N-Cyclohexyl-2-benzothiazolesulfenamide] (100 µM) | -15.5 ± 5.8
Nc1cc(Cl)ccc1O [2-Amino-4-chlorophenol] (200 µM) | 89.8 ± 6.4
O=[N+]([O-])c1ccc(Oc2ccc(C(F)(F)F)cc2[N+](=O)[O-])cc1 [Fluorodifen] (10 µM) | -6.85 ± 4.5
COc1ccc(C(c2ccc(OC)cc2)C(Cl)(Cl)Cl)cc1 [Methoxychlor] (200 µM) | 27.4 ± 9.6
Cc1ccc(N=C=O)cc1N=C=O [Toluene-2,4-diisocyanate] (100 µM) | -17 ± 4.1
N#CCC#N [Propanedinitrile] (199 µM) | -2.75 ± 3
O=C1C=CC(=O)c2ccccc21 (10 µM) | 239 ± 45
CN(C)c1ccc(N)cc1 [N,N-Dimethyl-p-phenylenediamine] (100 µM) | 30.8 ± 7.3
CCOC(=O)CC(SP(=S)(OC)OC)C(=O)OCC (stereo not given) [Malathion] (100 µM) | 3.59 ± 5.1
O=C1OC(CCN2CCCCC2)OC1(c1ccccc1)c1ccccc1 (stereo not given) [Pipoxolan hydrochloride] (100 µM) | 78.1 ± 22
[Cl][Cd][Cl] [Cadmium II chloride] (200 µM) | 50.2 ± 4.8
Cc1cc(C2CC2)nc(Nc2ccccc2)n1 [Cyprodinil] (200 µM) | 2.24 ± 3.2

SMILES | CD54 surface expression induction
C=C1C[C@@H]2[C@H](CC[C@]3(C)C(=O)CC[C@@H]23)[C@@]2(C)C=CC(=O)C=C12 [Exemestane] (100 µM) | -0.45 ± 0.02
CC(COc1ccc(Oc2ccccc2)cc1)Oc1ccccn1 (stereo not given) [Pyriproxyfen] (200 µM) | -4.39 ± 4.3
C[C@@H]1O[C@@H](O[C@H]2C[C@@H](O)[C@]3(CO)[C@H]4[C@H](O)C[C@]5(C)[C@@H](C6=CC(=O)OC6)CC[C@]5(O)[C@@H]4CC[C@]3(O)C2)[C@H](O)[C@H](O)[C@H]1O [Ouabain] (10 µM) | 21.9 ± 10
C[C@]12CC[C@H](O)C[C@H]1CC[C@@H]1[C@@H]2C[C@@H](O)[C@]2(C)[C@@H](C3=CC(=O)OC3)CC[C@]12O [Digoxigenin] (10 µM) | 27.6 ± 4.9
COc1ccccc1N [2-Methoxyaniline hydrochloride] (100 µM) | 2.44 ± 0.25
COP(=O)(OC)OC(Br)C(Cl)(Cl)Br (stereo not given) [Naled] (100 µM) | 3.64 ± 4.3
CN(C)c1ccc(N(C)C)cc1 [*N,N,N',N'-Tetramethyl-p-phenylenediamine] (200 µM) | 91.8 ± 6
c1cc(OCC2CO2)cc(OCC2CO2)c1 (stereo not given) [Diglycidyl resorcinol ether (DGRE)] (10 µM) | -3.16 ± 4.6
OC[P+](CO)(CO)CO [Tetrakis(hydroxymethyl)phosphonium SO4] (100 µM) | 8.38 ± 1.4
COc1ccc2[nH]cc(CCN(C(C)C)C(C)C)c2c1 [5-Methoxy-N,N-diisopropyltryptamine hydrochloride] (224.7 µM) | -7.18 ± 11
Cc1ccc2c(c1N)C(=O)c1ccccc1C2=O [1-Amino-2-methylanthraquinone] (100 µM) | 131 ± 21
CCC(C)(NC(=O)c1cc(Cl)c(C)c(Cl)c1)C(=O)CCl (stereo not given) [Zoxamide] (10 µM) | 10.1 ± 25
c1ccc2c(c1)OCC(C1=NCCN1)O2 (stereo not given) [Idazoxan] (10 µM) | -6.12 ± 5.1
O=C(N/N=C/c1ccc([N+](=O)[O-])o1)c1cc([N+](=O)[O-])cc([N+](=O)[O-])c1O [Nifursol] (200 µM) | 24.5 ± 8
NCCc1ccc(O)cc1 [Tyramine] (100 µM) | -4.6 ± 1.1
Fc1ccc(Oc2ccnc3cc(Cl)cc(Cl)c23)cc1 [Quinoxyfen] (200 µM) | -12.7 ± 1
CCOCN(C(=O)CCl)c1c(C)cccc1CC [Acetochlor] (10 µM) | 104 ± 21
Nc1ccc(Cl)cc1Cl [2,4-Dichloroaniline] (200 µM) | -7.56 ± 1.5
OCc1ccco1 [Furfuryl alcohol] (201 µM) | 0.62 ± 1.6
CCCCOCN(C(=O)CCl)c1c(CC)cccc1CC [Butachlor] (10 µM) | -3.73 ± 3.2
